# A selection: hits, their analogues and other compounds. The true share with any hit is near 3.5%.
# TEAD-YAP inh: TEAD-YAP interaction inhibition | AID 1259422 | HEK-TIYL cells, TEAD-Gal4/YAP UAS-luciferase luminescence | inhibition, % at 9.12 µM | 640,000 compounds, 1.4% hits; in the data active = inhibition above about 32%;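 note: 0% = median of test compound wells and 100% = reference inhibitor wells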
# MITF primary: inhibitors of human MITF; O75030; AlphaScreen MITF homodimerization, bead proximity signal; inhibition, % at 2.6 µM; 650,000 compounds, 0.91% hits; AID 1259374; in the data active = inhibition above about 50%;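 note: 0% = vehicle wells with protein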
# Target sequence (O75030 whole entry, looked up): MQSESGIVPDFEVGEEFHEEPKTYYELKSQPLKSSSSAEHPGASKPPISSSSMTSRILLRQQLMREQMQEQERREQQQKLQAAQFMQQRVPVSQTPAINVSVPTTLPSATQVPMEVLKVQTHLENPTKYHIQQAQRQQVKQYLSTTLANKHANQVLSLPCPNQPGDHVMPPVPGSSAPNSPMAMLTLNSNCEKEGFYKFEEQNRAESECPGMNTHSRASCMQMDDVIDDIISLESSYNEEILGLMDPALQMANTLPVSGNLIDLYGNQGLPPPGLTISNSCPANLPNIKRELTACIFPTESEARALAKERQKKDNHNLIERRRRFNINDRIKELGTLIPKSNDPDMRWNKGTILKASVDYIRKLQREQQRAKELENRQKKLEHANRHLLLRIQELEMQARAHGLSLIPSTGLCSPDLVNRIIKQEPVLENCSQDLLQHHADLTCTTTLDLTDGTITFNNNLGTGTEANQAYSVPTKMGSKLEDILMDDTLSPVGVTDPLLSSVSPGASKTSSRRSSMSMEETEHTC
# GPR151 ag: human GPR151 activation; Q8TDV0; PathHunter beta-arrestin GPR151 cells, luminescence; activation, % at 11.2 µM; 650,000 compounds, 1% hits; in the data active = activation above about 4.9%;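 note: 0% = median of compound wells and 100% = cells with positive control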
# FBW7 activator: human FBW7 E3 ligase activation, primary screen; Q969H0; AlphaScreen FBW7–phospho-cyclin E peptide binding, activator screen; normalized activity (activation), % at 26.1 µM; 650,000 compounds, 0.13% hits; AID 1259310; in the data active = normalized activity above about 1.9%;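 note: purified mutant Fbw7 with reduced substrate affinity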
# Starred values were filed as active, the others as inactive; ! = not confirmed by another sample.
SMILES,TEAD-YAP inh,MITF primary,GPR151 ag,FBW7 activator
COc1ccccc1-n1c(CNC(=O)COc2ccccc2)nnc1SCC(=O)N1N=C(c2cccs2)CC1c1ccc(C)cc1 (configuration not stated),41.2*,-0.1,-0.3,0.4
O=C(Nc1cccc(-c2ccn[nH]2)c1)C1CCN(C2CCOCC2)CC1,14.2,-4.4,0.3,-0.1
CC(=O)Nc1nc2ccc(S(=O)(=O)N3CCCCC3)cc2s1,-6.5,-19.4,-2.4,0.1
COc1cccc(CN(CCN(C)C)C(=O)c2cnc3ccc(-c4cn[nH]c4)cn23)c1,45.4*,0.9,0.6,0.1
Cc1ccccc1C1(CC(=O)N2CCN(C(C)C)CC2)CC(=O)N(Cc2cccnc2)C1=O (configuration not stated),-8.4,0.1,-1.2,0.2
COc1cc(/C=C2\C(=O)ON=C2C)ccc1O,-1.2,59.8*,-0.7,0.4
Cc1cccc(NC(=O)CCc2csc(NC(=O)c3ccc(F)cc3)n2)c1C,40.0*,2.9,1.6,0.1
COc1ccc(-n2ncc3c(Nc4ccccc4SC)ncnc32)cc1,55.3*,-2.2,0.9,-0.2
COCCn1c(SCC(=O)NC2CCCC2)nnc1-c1ccncc1,-2.9,-0.2,-0.1,0.0
CCCN(CCC)Cc1c(C(=O)N/N=C/c2ccc(O)cc2O)nnn1-c1nonc1N,71.0*,35.7,0.3,-0.3
O=C(Cc1ccccn1)N1CCc2c([nH]c3ccccc23)C1c1ccccn1 (configuration not stated),6.8,-5.7,2.2,0.0
O=C(Nc1ccc(S(=O)(=O)N2CCC(c3nc4ccccc4[nH]3)CC2)cc1)c1ccccc1F,40.3*,19.6,-0.5,0.3
O=C(NCCc1ccccc1)c1ccc(N2CC3CC(C2)c2cccc(=O)n2C3)c(NS(=O)(=O)c2ccc(Cl)cc2)c1 (configuration not stated),-12.1,-14.2,-2.4,-0.3
O=C(CS(=O)(=O)c1ccc(F)cc1)Nc1ccccc1-c1nc2ccccc2[nH]1,0.1,-3.0,-2.3,-0.1
CC(O)CNc1cc(Cl)ccc1[N+](=O)[O-] (configuration not stated),7.8,18.7,-1.1,0.4
CC1=CC(C)(C)N(S(=O)(=O)c2ccc(Br)cc2)c2ccc(C)cc21,57.6*,-12.4,0.0,-0.2
O=C(NCCSCc1ccccc1)c1ccc2c(=O)n(Cc3ccccc3)c(=S)[nH]c2c1,-2.2,4.5,0.0,-0.1
CC(=O)Nc1cccc(-c2cnc(NCCCc3ccccc3)c3nccn23)c1,93.2*,-2.2,-1.0,-0.1
O=C(CCc1ccc(S(=O)(=O)N2CCOCC2)cc1)N/N=C/c1ccc(O)c(O)c1O,4.7,54.1*,-0.6,-0.9
COc1ccc(N2C(=O)CSC2c2cccc([N+](=O)[O-])c2)c(OC)c1 (configuration not stated),46.3*,-4.0,-0.5,-0.4
COCCn1c(C)cc(/C=C2/C(=O)NC(=O)N(Cc3ccco3)C2=O)c1C,1.3,27.9,-0.1,-0.3
O=C(C1CCN(S(=O)(=O)c2ccc(F)cc2)CC1)N1CCCCC1,6.7,-8.1,-0.2,0.3
CCC(CO)Nc1ccc2ncc(-c3cccc(Br)c3)n2n1 (configuration not stated),0.7,-4.7,0.2,0.1
Cc1ccc(/C=C(\NC(=O)c2ccccc2)C(=O)NCCCN2CCOCC2)o1,8.7,-9.6,3.8,0.0
CCOc1cc(C2CC(=O)Nc3ccc4ccccc4c32)cc(Br)c1O (configuration not stated),36.2*,1.5,1.4,0.1
SMILES,TEAD-YAP inh,MITF primary,GPR151 ag,FBW7 activator
COc1cc2cc3c(N)c(C(=O)NCc4ccc5c(c4)OCO5)sc3nc2cc1OC,-6.9,-1.2,-0.3,0.1
CCOc1ccc(/C(O)=C2\C(=O)C(=O)N(c3nccs3)C2c2ccccc2)cc1 (configuration not stated),36.4*,-3.0,-0.4,-0.1
Oc1oc(-c2ccccc2Br)nc1C=Nc1ccc(Br)cc1,-1.4,-2.6,1.3,0.0
O=[N+]([O-])c1cc(O)c2ncccc2c1,20.6,102.7*,-1.8,-0.3
Cc1nonc1C(=O)N/N=C/c1ccc(O)cc1O,3.7,81.5*,-8.3,-0.9
CCOC(=O)c1[nH]c(C)c(C(=O)Nc2cccc(C(C)=O)c2)c1C,10.7,15.5,1.4,0.7
C=CCOC(=O)c1[nH]c2c(c1C)C(=O)CC(c1ccco1)C2 (configuration not stated),50.8*,12.4,0.2,-0.3
O=C(N/N=C/c1ccc(O)cc1O)c1ccccc1O,52.1*,4.1,-0.5,-1.1
O=c1[nH]c2ccc(N=Cc3ccc(O)c(O)c3O)cc2[nH]1,-3.6,67.7*,0.0,-0.6
Cc1ccc(N2CCN(C(=O)CC(C)(C)CC3=NS(=O)(=O)c4ccccc4N3)CC2)c(C)c1,47.1*,6.6,-0.3,0.0
Cc1ccc2[nH]c3nc4ccccc4nc3c2c1,-12.8,-12.1,-5.2,0.0
C[C@@H]1C[C@@H]2O[C@H]2C=CC=CC(=O)Cc2c(Cl)c(O)cc(O)c2C(=O)O1,51.8*,-10.1,-0.7,-0.2
COc1ccc(N2C(=O)c3ccccc3NC2c2cccc([N+](=O)[O-])c2)cc1 (configuration not stated),-23.1,17.3,-1.2,0.6
CCOc1ccc(/C=C2/N=C(c3ccc(OC)c(Br)c3)OC2=O)cc1,-0.8,-3.4,0.6,0.0
CCc1cc2c(=O)c(-c3ccc4c(c3)OCCCO4)coc2cc1OC(C)C(=O)OC (configuration not stated),22.8,4.2,3.9,0.2
CC(=O)c1c(C)[nH]c(C(=O)OCC(=O)Nc2ccc(Cl)cc2)c1C,11.8,-6.4,1.8,0.1
O=C1NC(=Nc2ccc(O)cc2)S/C1=C\c1ccc(F)cc1,32.0*,18.1,-1.7,0.1
COc1ccc(/C=C2\C(=O)ON=C2C)cc1O,7.0,52.1*,-0.9,0.0
O=C(NCC1CCCN(Cc2cccn2-c2ccccn2)C1)c1n[nH]c2ccccc12 (configuration not stated),69.9*,17.3,1.0,0.1
O=C(O)CCCN1C(=O)/C(=C\c2ccccc2)SC1=S,24.9,18.0,-1.1,0.6
Nc1ccc(-c2cnc3c(Nc4ccccc4)nccn23)cc1,53.2*,7.2,-2.6,-0.1
CC1(C)c2ccccc2N2CC(=O)NC21/C=C/c1ccccc1 (configuration not stated),3.0,-0.2,3.0,0.1
CC(NC(=S)c1cccc2ccccc12)c1ccc(S(N)(=O)=O)cc1 (configuration not stated),4.3,-2.3,-0.2,-0.1
CCOc1ccc2ccccc2c1/C=C1/C(=O)NC(=S)N(Cc2ccco2)C1=O,-17.7,76.5*,-0.8,-1.0
